From PubChem
ERAP1 HTS inh: human ERAP1 aminopeptidase inhibitors, primary screen, biochemical, single point, plate reader. AID 652197, 2013. recombinant ERAP1, Leu-AMC fluorescence, 60 min. Endoplasmic reticulum aminopeptidase 1 (Homo sapiens), Q9NZ08. actives 0.15% (n = 340,000). inhibition, % at 10.7 µM;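 active means mean replicate inhibition of at least 30%, or all replicates individually reaching that 30% level; inactive means mean below 30% and not every replicate reaching it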;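 further: 0% = neutral control wells and 100% = L-leucinethiol positive control wells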
HDAC3 inh: HDAC3 deacetylase inhibitors, primary screen, biochemical, fluorescence, cell-free homogeneous; Histone deacetylase 3 (Homo sapiens), O15379; inhibition, % at 8.3 µM; AID 2718, 2010; recombinant HDAC3, fluorogenic peptide/trypsin coupled; actives 0.15% (n = 320,000); in the data active means inhibition above about 26%, passing the limit was not always enough
ERp5 block: inhibitors of ERp5-driven insulin aggregation, primary screen, biochemical, turbidity, absorbance 650 nm, single point; Protein disulfide-isomerase A6 (Homo sapiens), Q15084; 90 min; inhibition, % at 9.99 µM; actives 0.05% (n = 350,000);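 active means mean replicate inhibition above about 25%, with every replicate also reaching it, limit read from the data, passing the limit was not always enough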
SIRT5 inh: SIRT5 desuccinylase inhibitors, primary screen, biochemical, fluorescence imaging, single point, set 5. actives 1.1% (n = 330,000). NAD-dependent protein deacylase sirtuin-5, mitochondrial (Homo sapiens), Q9NXA8. AID 652115, 2013. inhibition, % at 15 µM. Purified SirT5, succinyl-peptide AMC, trypsin-coupled fluorescence; in the data active means inhibition above about 15%
Target sequence (Q9NXA8 whole entry, looked up): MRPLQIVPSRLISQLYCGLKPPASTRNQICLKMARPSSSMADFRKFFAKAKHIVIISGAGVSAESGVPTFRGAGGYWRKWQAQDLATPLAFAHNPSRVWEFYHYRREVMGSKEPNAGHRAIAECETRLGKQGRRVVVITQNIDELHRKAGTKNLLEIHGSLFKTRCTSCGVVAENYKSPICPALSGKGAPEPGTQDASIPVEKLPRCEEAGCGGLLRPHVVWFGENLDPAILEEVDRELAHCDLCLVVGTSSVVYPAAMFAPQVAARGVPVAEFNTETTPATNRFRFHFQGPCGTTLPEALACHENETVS
PDI inh: inhibitors of human PDI, primary screen, biochemical, turbidity, single point, plate reader; Protein disulfide-isomerase (Homo sapiens), P07237; PDI insulin aggregation turbidity, A650, 90 min; inhibition, % at 10 µM; actives 0.052% (n = 350,000); AID 588391, 2011;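 active means mean inhibition across replicates of 30% or more, whatever share of single replicates reach that level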
* = called active by the depositor. Only a selection was taken, and hits are over-represented in it overall.

Cc1cc(C=O)c(C)n1-c1cc(C(=O)O)cc(C(=O)O)c1 was read as ERAP1 HTS inh 4, HDAC3 inh 7, ERp5 block -2, SIRT5 inh 20* and PDI inh -5.
`O=C(CSc1ccccc1C(=O)O)NCc1ccccc1` gave ERAP1 HTS inh 2, HDAC3 inh 3, ERp5 block 2, SIRT5 inh 15* and PDI inh 5.
Screening CCOC(=O)/C(C#N)=C1/C(=O)N(Cc2ccccc2)c2ccccc21 returned ERAP1 HTS inh 10, ERp5 block -3, SIRT5 inh 21* and PDI inh 25.
For Cc1ccc(S(=O)(=O)N[C@@H]2CC[C@@H](CC(=O)NCc3ccc(Cl)c(Cl)c3)O[C@@H]2CO)cc1 the results were ERAP1 HTS inh -4, ERp5 block -1 and SIRT5 inh -4.
For C[C@@H]1CN([C@H](C)CO)C(=O)c2cccc(NC(=O)Nc3ccccc3)c2O[C@@H]1CN(C)S(=O)(=O)c1ccccc1 the results were ERAP1 HTS inh -2, ERp5 block -1 and SIRT5 inh 7.
Cc1ccc(S(=O)(=O)N2[C@@H](c3ccc(C(C)(C)C)cc3)C(C(=O)O)=CC[C@H]2c2ccc(Cl)c(Cl)c2)cc1 was read as ERp5 block -3, SIRT5 inh 16* and PDI inh -7.
N#Cc1ccc(N=c2ssnc2Cl)cc1 was read as HDAC3 inh 38* and PDI inh 1.
Screening C[n+]1ccccc1/C=C/c1ccc2ncccc2c1 returned ERAP1 HTS inh 40*, HDAC3 inh 6, ERp5 block -2, SIRT5 inh 6 and PDI inh 1.
For COc1ccccc1CNC(=O)C[C@@H]1C=C[C@H](NC(=O)CN(C)C)[C@H](CO)O1 the results were ERAP1 HTS inh 1, ERp5 block -2 and SIRT5 inh 3.
Screening CC(=O)Nc1cccc(NC(=O)c2ccc(C)c([N+](=O)[O-])c2)c1 returned ERAP1 HTS inh 5, HDAC3 inh 2, ERp5 block 5, SIRT5 inh 17* and PDI inh -5.
For COC(=O)c1ccc2nc(-c3ccc(C)cc3)c(Cc3ccccc3)n2c1 the results were ERAP1 HTS inh -3, ERp5 block -16 and SIRT5 inh 24*.
For C[C@H](CO)N1C[C@H](C)[C@@H](CN(C)S(=O)(=O)c2ccc(Cl)cc2)OCc2ccccc2-c2ccccc2C1=O the results were ERAP1 HTS inh 0 and ERp5 block 3.
COc1ccc(S(=O)(=O)Nc2ccc3c(c2)C(=O)N([C@@H](C)CO)C[C@H](C)[C@H](CN(C)C(=O)Nc2ccc(C(F)(F)F)cc2)O3)cc1 was read as ERAP1 HTS inh 1, ERp5 block 13 and SIRT5 inh 5.
C[C@H]1CN([C@@H](C)CO)S(=O)(=O)c2ccc(/C=C/c3ccccc3)cc2O[C@@H]1CN(C)Cc1ccccc1 was read as ERAP1 HTS inh 0, ERp5 block 1 and SIRT5 inh 22*.
`Cc1nc2nc(-c3ccccc3)cn2nc1C` gave ERAP1 HTS inh -20, HDAC3 inh -4, ERp5 block 4, SIRT5 inh 22* and PDI inh 3.
For Cc1ccc(S(=O)(=O)N(C)C[C@@H]2OCCCC[C@H](C)Oc3ccc(NS(=O)(=O)c4ccc(F)cc4)cc3C(=O)N([C@H](C)CO)C[C@H]2C)cc1 the results were ERAP1 HTS inh 0, ERp5 block 0 and SIRT5 inh 22*.
`COc1ccc2oc(=N)c(C(=O)NCc3ccccc3)cc2c1` gave ERAP1 HTS inh -2, HDAC3 inh -9, ERp5 block 0, SIRT5 inh 20* and PDI inh 7.
For C[C@@H]1CN([C@H](C)CO)C(=O)c2cc(NS(=O)(=O)c3ccc(Cl)cc3)ccc2O[C@@H](C)CCCCO[C@H]1CN(C)C(=O)Nc1ccc(C(F)(F)F)cc1 the results were ERAP1 HTS inh 0, ERp5 block 2 and SIRT5 inh 22*.
Screening Cc1ccc(S(=O)(=O)OCC(=O)Nc2ccc(C(=O)O)c(O)c2)cc1 returned ERAP1 HTS inh -3, ERp5 block -6, SIRT5 inh 53* and PDI inh 4.
`Cc1ccc(S(=O)(=O)Nc2ccc3c(c2)CC(=O)N([C@H](C)CO)C[C@H](C)[C@H](CN(C)C(=O)Nc2ccc(C(F)(F)F)cc2)O3)cc1` gave ERAP1 HTS inh -4, ERp5 block 0 and SIRT5 inh -1.
For O=C(CN1C(=O)c2ccccc2S1(=O)=O)Nc1ccon1 the results were ERAP1 HTS inh -5, HDAC3 inh 2, ERp5 block 3, SIRT5 inh -8 and PDI inh 15.
For O=C(COc1ccc(Cl)cc1Cl)Nc1ccc(CN2CCCCC2)cc1 the results were ERAP1 HTS inh -1, HDAC3 inh 1, ERp5 block 1, SIRT5 inh 112* and PDI inh 8.
`C[C@@H]1CN([C@@H](C)CO)C(=O)c2cc(NC(=O)NC3CCCCC3)ccc2O[C@@H](C)CCCCO[C@H]1CN(C)Cc1ccc(C(=O)O)cc1` gave ERAP1 HTS inh 0, ERp5 block 0 and SIRT5 inh -3.
CNC[C@@H]1Oc2ncc(C#Cc3ccc(OC)c(OC)c3)cc2C(=O)N([C@H](C)CO)C[C@@H]1C was read as ERAP1 HTS inh 0, ERp5 block 2 and SIRT5 inh 0.
O=C(COC(=O)c1ccc2c(c1)C(=O)N(c1cccc3ncccc13)C2=O)c1ccc(Cl)cc1 was read as ERAP1 HTS inh -2, HDAC3 inh -7, ERp5 block 4, SIRT5 inh -2 and PDI inh -1.
Screening C[C@@H]1CN([C@@H](C)CO)C(=O)c2cccc(NC(=O)Nc3ccc(C(F)(F)F)cc3)c2O[C@H]1CN(C)C(=O)NC1CCCCC1 returned ERAP1 HTS inh -2, ERp5 block 1 and SIRT5 inh 101*.
`C[C@@H]1CN([C@H](C)CO)C(=O)Cc2cc(NC(=O)Nc3ccccc3)ccc2O[C@@H]1CN(C)Cc1ccc(Oc2ccccc2)cc1` gave ERAP1 HTS inh 0, ERp5 block -1 and SIRT5 inh 11.
Screening COC(=O)c1nc(Cl)c(Cl)c(N)c1Cl returned ERAP1 HTS inh 8, HDAC3 inh -10, ERp5 block -3, SIRT5 inh 17* and PDI inh 2.
For COc1cc(CC(NC(C)=O)C(=O)NC2CCN(C(=O)Nc3ccccc3C)CC2)cc(OC)c1 (stereo not drawn) the results were ERAP1 HTS inh 0, HDAC3 inh -4, ERp5 block 5, SIRT5 inh 17* and PDI inh -4.
